# Measurements taken from PubChem BioAssay (NCI).
# About 83,000 compounds went through this panel and 20% of them were active in at least one assay; those are over-represented in the sample as a whole.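 For each line, cells grew in 96-well plates with the test compound present at a single concentration for 48 hours.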 A number with no mark means an inactive call. Calls of active or inactive are those of the source. Rule for the calls: active = growth percent below 10; inactive = the rest.
# Tested on: HCT-15 colon
# Assay: NCI-60 one-dose screen, 48 h (100 = growth as untreated, 0 = no growth, -100 = all killed)
# Settings: 10 µM unless noted
row,Compound,growth
1,CCc1ccc(OCc2ccccc2C(=O)Nc2ccc3nc(C)cc(N)c3c2)cc1,-75.4% (active)
2,Nc1cccc(C(=O)Nc2ccc3c(O)c(N=Nc4ccc(N=Nc5ccc(S(=O)(=O)O)cc5)cc4)c(S(=O)(=O)O)cc3c2)c1,108%
3,COc1cc(NCC(=O)Nc2cc(Nc3cccc(C(F)(F)F)c3)ncn2)c(Cl)c(OC)c1Cl,94%
4,CC1CCCN(CCCCCOc2ccc3oc4ccccc4c(=O)c3c2)C1 (configuration not stated),26.4%
5,CCCn1c(N)c(C(N)=O)sc1=S,90.6%
6,CCOC(=O)c1sc(/N=C2\NC(=O)/C(=C/c3ccc(N4CCN(C)CC4)cc3)S2)nc1C,95.9%
7,CN(C)C1=NCCN1,108%
8,CCOC(=O)c1ccc(Nc2ncnc3ccc(NC(=O)c4ccccc4)cc23)cc1,78.3%
9,N#CC1C(c2ccc(Cl)cc2)=Nc2c(c(-c3ccccc3)nn2-c2ccccc2)C12C(=O)Nc1ccc(Cl)cc12 (configuration not stated),20.5%
10,C#C[C@@]1(O)[C@@H](CO)O[C@@H](n2ccc3c(N)ncnc32)[C@@H]1O,2.94% (active)
11,CN(C)CCCn1c2c(c3cc(-c4cccc(S(N)(=O)=O)c4)ccc3c1=O)C(=O)c1ccccc1-2,61.7%
12,C=C1C(=O)O[C@H]2[C@H]1CC/C(COC(=O)/C=C/c1cccnc1)=C\CC[C@@]1(C)O[C@@H]21,3.01% (active)
13,C#C[C@@]1(O)[C@@H](CO)O[C@@H](n2cc(Cl)c3c(N)ncnc32)[C@@H]1O,1.65% (active)
14,CCOc1ccc(C2N(c3cc(OC)c(OC)c(OC)c3)C(=O)C2(F)F)cc1 (configuration not stated),22.6%
15,O=C1C(Cl)=C(NCCCN(CCCNC2=C(Cl)C(=O)c3ccccc3C2=O)C2=C(Cl)C(=O)c3ccccc3C2=O)C(=O)c2ccccc21,37.1%
16,COc1ccc(-c2nc(C#N)c(NCC(c3ccc(Cl)cc3)N3CCCCC3)o2)cc1 (configuration not stated),69.4%
17,Cc1nc2sc(C(=O)Nc3ccccc3)c(N)c2cc1C(C)O (configuration not stated),27.8%
18,O=C1CCC23OC(c4ccccc4N12)C(O)C(O)C3O (configuration not stated),109%
19,C=C1C(=O)O[C@H]2[C@H]1CC/C(COC(=O)CCCCC(=O)OC/C1=C/CC[C@@]3(C)O[C@H]3[C@H]3OC(=O)C(=C)[C@@H]3CC1)=C\CC[C@@]1(C)O[C@@H]21,18.1%

row,Compound,growth
1,CC[C@]12C=CCN3CC[C@@]4(c5cc(NC(=O)CCC(=O)O[C@H]6CC[C@H]7[C@@H]8CC[C@H]9CC(=O)CC[C@]9(C)[C@H]8CC[C@]67C)c(OC)cc5N(C)[C@H]4[C@@](O)(C(=O)OC)[C@@H]1OC(C)=O)[C@@H]32,58.2%
2,N#CC(C#N)=C1NC(c2ccccc2)=C(c2ccccc2)C(c2ccccc2Cl)=C1C#N,102%
3,CCCCCCCCCCCCCC1=NCC[N+]1(CCO)Cc1ccccc1 (configuration not stated),-89.4% (active)
4,Cc1cc(C)n(-c2nc(-c3cccs3)c(C#N)c(=O)[nH]2)n1,71.1%
5,COc1ccc(C2C(c3ccccc3)C(=O)N2c2cc(OC)c(OC)c(OC)c2)cc1I (configuration not stated),13.1%
6,CC(C)(C)c1ccc2oc(=O)n(SC(Cl)(Cl)Cl)c2c1,99.1%
7,CCOC(=O)c1c(C)nc2c(c1N)/C(=C/c1ccccn1)C(=O)N2Cc1ccccc1,-58.9% (active)
8,O=C(Nc1cccc(-c2cccc(F)c2)c1)C1CCN(Cc2cccc3cccnc23)CC1,19.5%
9,COc1ccc(C(C)c2cc(OC)c(OC)c(OC)c2)cc1 (configuration not stated),18%
10,Cc1ccc(SC2c3ccc(C)cc3Oc3nc(N)c(C#N)c(N)c32)cc1 (configuration not stated),30.7%
11,COC(=O)/C=C/c1cc(OC)c2c(c1)[C@@H](C(=O)OC)[C@H](c1ccc(OC)c(OC)c1)O2,32.2%
12,C#CCN(CCCOc1ccc(Cl)cc1Cl)CCCSC(=O)CCCCCN1/C(=C\C=C2/CCCC(/C=C/C3=[N+](CCCCCC(=O)[O-])c4ccccc4C3(C)C)=C2Cl)C(C)(C)c2ccccc21,87.2%
13,O=C1NCc2ccc3c(-c4cccc(Cl)c4)c[nH]c3c21,27.2%
14,O=C(/C(=C\c1c(-c2ccccc2)[nH]c2ccccc12)S(=O)(=O)c1ccccc1)c1ccccc1,57.4%
15,N#Cc1c(-c2ccc(F)cc2)nc(N=Nc2c(O)[nH]c3ccccc23)nc1N1CCOCC1,66.9%
16,CC(=O)OC[C@]12CC[C@@H](c3cn(Cc4ccc(Cn5cc([C@@H]6CC[C@]7(COC(C)=O)CC[C@]8(C)[C@H](CC[C@@H]9[C@@]%10(C)CC[C@H](OC(C)=O)C(C)(C)[C@@H]%10CC[C@]98C)[C@@H]67)nn5)cc4)nn3)[C@@H]1[C@H]1CC[C@@H]3[C@@]4(C)CC[C@H](OC(C)=O)C(C)(C)[C@@H]4CC[C@@]3(C)[C@]1(C)CC2,102%
17,Cc1c(Br)cccc1NC(=O)c1sc2nc3c(cc2c1N)CN(Cc1ccccc1)CC3,18.2%
18,COc1cccc(C(=O)OCCn2nc3c4c(cccc42)C(=O)c2ccccc2-3)c1O,28%
